HSF1 inh – HSF1 inhibition | NIH3T3-HGL HSE-luciferase, MG132-induced, luminescence 8 h; stronger effect = lower value | activity change, negative = inhibition, % at 7.5 µM (by protocol) | hit rate 0.77% among 300,000 | AID 2098;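 active = more than half of replicate wells show activity change below -50%, luminescence cut by over half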;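 note: luciferase reports HSF-1 transcriptional activity via heat shock element; 0% = median of DMSO wells and -100% = zero luminescence signal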
HSF1 activator – increases HSF-1 driven luciferase reporter signal; hit rate 1.7% among 300,000; activation, % at 9 µM; NIH3T3-HGL HSF-1 luciferase reporter, MG132, 8 h; 100% = twice DMSO control signal;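 active = mean replicate activation of at least 50% with a set share of replicates each reaching 50%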;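 note: 0% = median of the neutral control wells and 100% = twice that signal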
DAX1 inh – inhibitors of human orphan nuclear receptor DAX1 (NR0B1) | hit rate 0.99% among 340,000 | P51843 | inhibition, % at 6.75 µM | HEK293 Gal4-DAX1 luciferase reporter, luminescence | AID 504766;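 active = inhibition above the mean over all tested compounds plus 3 SD, cut at about 4.2% in these data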;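 note: 0% = DAX1-transfected cells with DMSO and 100% = empty-vector control cells with DMSO; inhibition shows as a rise in luminescence from relieved DAX1 repression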
GAA850 FXN act – frataxin GAA850 promoter activation; HEK293 lucGAA850 FXN promoter luciferase reporter, 24 h; percent of 10 µM SAHA response; activation, % at 6 µM; hit rate 0.56% among 360,000; AID 540364;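 active = activation above the average of all compounds screened plus 3 SD, cutoff fixed separately per campaign, cut at about 7.5% in these data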;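 note: 0% = DMSO wells and 100% = 10 µM SAHA wells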
HSP90 refold inh – inhibitors of HSP90 luciferase refolding in rabbit reticulocyte lysate; luciferase refolding luminescence, 3 h; inhibition, % at 5.6 µM; hit rate 0.91% among 290,000; AID 1789;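 active = inhibition above the screen-wide mean plus 3 SD, computed separately per campaign, cut at about 16% in these data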;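 note: 0% = DMSO wells and 100% = 60 µM geldanamycin wells; inhibitors lower the luminescence because luciferase stays unfolded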
AHR act – human AHR activation | activation, % at 5 µM | hit rate 2.5% among 320,000 | P35869 | AHR-responsive luciferase reporter cells, luminescence; in the data active = activation above about 47%;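 note: 0% = vehicle wells and 100% = reference agonist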
Target sequence (P35869 whole entry, looked up): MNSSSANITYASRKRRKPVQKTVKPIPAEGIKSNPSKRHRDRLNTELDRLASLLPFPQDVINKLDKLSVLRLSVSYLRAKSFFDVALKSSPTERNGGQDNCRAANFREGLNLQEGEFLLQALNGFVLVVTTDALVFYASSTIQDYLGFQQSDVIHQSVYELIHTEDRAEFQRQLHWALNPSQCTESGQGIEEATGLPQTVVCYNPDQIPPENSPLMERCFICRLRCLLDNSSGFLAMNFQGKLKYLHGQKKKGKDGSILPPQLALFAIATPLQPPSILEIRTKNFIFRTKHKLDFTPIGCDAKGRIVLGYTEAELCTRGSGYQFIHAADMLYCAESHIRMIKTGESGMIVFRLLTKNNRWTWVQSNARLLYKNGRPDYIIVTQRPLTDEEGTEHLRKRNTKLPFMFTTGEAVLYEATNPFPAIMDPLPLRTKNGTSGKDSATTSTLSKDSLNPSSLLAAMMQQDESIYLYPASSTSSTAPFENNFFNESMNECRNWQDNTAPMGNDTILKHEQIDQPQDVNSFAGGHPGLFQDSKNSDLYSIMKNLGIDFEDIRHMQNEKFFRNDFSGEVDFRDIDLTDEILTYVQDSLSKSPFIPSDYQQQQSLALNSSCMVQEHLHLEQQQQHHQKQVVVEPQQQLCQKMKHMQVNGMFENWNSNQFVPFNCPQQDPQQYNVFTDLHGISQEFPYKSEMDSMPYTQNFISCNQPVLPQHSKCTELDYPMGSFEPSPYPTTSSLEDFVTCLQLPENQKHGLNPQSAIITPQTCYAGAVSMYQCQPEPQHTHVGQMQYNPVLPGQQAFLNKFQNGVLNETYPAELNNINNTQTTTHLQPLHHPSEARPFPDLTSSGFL
The depositor's hits bear a star; nt = no result shown. Compounds with a hit are over-represented: about 5.9% of the library has one in this group of screens.

SMILES	HSF1 inh	HSF1 activator	DAX1 inh	GAA850 FXN act	HSP90 refold inh	AHR act
COc1ccc(C(=O)COC(=O)[C@H](C)NS(=O)(=O)c2ccc(NC(C)=O)cc2)cc1OC	nt	nt	1.9	-1.7	nt	nt
Cc1ccc(-n2[nH]c3c4c(ccc3c2=O)C(=O)c2ccccc2C4=O)cc1	-0.5	23.0	-0.6	0.4	0.9	0.5
O=C1/C(=C/c2cccs2)Cc2ccccc21	-2.4	5.6	-0.6	3.7	4.3	5.2
O=C(NCc1ccco1)c1sc2ccccc2c1Cl	25.6	66.1*	1.1	4.3	0.5	-4.2
CC(C)C(=O)N1CCC1(C)C(=O)NS(=O)(=O)c1cccs1 (stereo not given)	nt	nt	nt	-3.3	nt	nt
Cc1ccccc1N1CCN(C(=O)NCc2cccc(Cl)c2)CC1	2.9	-7.7	0.1	-0.3	-1.0	1.0
Cc1ccc(CNS(=O)(=O)NCc2ccccc2)cc1	-9.9	15.2	0.1	-0.6	4.6	-2.3
CN(C)c1ccc(C=NNc2nc3c([nH]2)c(=O)n(C)c(=O)n3C)cc1	nt	nt	-0.1	-0.3	nt	nt
Cc1ccc(-c2nc3c(Cl)cc(Cl)cc3c(=O)n2O)cc1	2.4	8.1	0.7	3.8	-1.5	65.5*
CCCS(=O)(=O)NC(=O)C1(C)CCN(C(=O)Cc2ccc3ccccc3c2)C1 (stereo not given)	nt	nt	nt	2.0	nt	nt
C[C@H](O)[C@@H]1C(=O)N2CCc3ccc(N4CCN(C)CC4)cc3[C@@H]2C[C@@H]1N(C)C(=O)NC1CCCCC1	nt	nt	0.2	-0.6	nt	nt
O=C(NC(=S)Nc1nc2c(ccc3ccccc32)s1)c1cccs1	-21.2	-34.2	1.2	0.8	0.0	67.4*
CC12CC3(C)CC(C)(C1)CC(C(N)=O)(C2)C3	-4.2	5.8	5.8*	-2.3	0.0	3.5
O=C(c1cc(=O)[nH]c2ccccc12)N(Cc1nnc(-c2ccccc2Cl)o1)C1CC1	0.4	11.1	-1.9	0.4	nt	8.2
CCOc1ccc(C2CC(c3ccc(CC)cc3)Nc3nc(N)nn32)cc1 (stereo not given)	1.0	2.2	4.3*	1.2	2.8	1.6
CC(=O)c1cccc(NC(=O)c2ccoc2C)c1	-3.5	6.7	0.0	2.1	-0.6	7.0
O=C(N/N=C/c1cccs1)c1c[nH]c2ccccc12	24.5	18.6	2.5	0.8	3.3	153.8*
Cc1cc(-c2ccc(C)c(S(=O)(=O)NCCCN3CCCCCC3)c2)on1	1.7	18.4	1.1	-1.0	3.6	4.0
COc1ccc(-c2ccc3c(c2)S(=O)(=O)c2cccc(C(=O)N4CCN(C5CCCCC5)CC4)c2C3=O)cc1OC	nt	nt	-1.9	-0.8	nt	2.6
O=C1N/C(=C\c2ccc(O)cc2)C(O)=C1C=NCc1ccccc1	41.4	64.1*	-0.8	2.2	1.0	3.3
COc1cc(-c2nc3n(c(=O)c2C#N)CCS3)cc(OC)c1OC	0.4	11.0	-0.2	-0.5	-3.1	8.7
O=C(C[C@@H]1C/C=C\C[C@@H](NC(=O)OCC2c3ccccc3-c3ccccc32)C(=O)OCCNC1=O)N[C@@H](CO)Cc1ccccc1	nt	nt	0.8	-1.1	nt	-0.9
CCc1ccc(C(=O)COC(=O)CNC(=O)c2cccs2)cc1	-86.3*	-89.0	0.8	1.9	-2.6	-0.1
COc1ccc2c(c1)c(=O)oc1cc(OCC(=O)NC3CCCCC3)ccc12	0.0	-4.7	5.9*	-1.5	1.1	-5.0
CC(=O)Nc1ccc(OCc2nnc(-c3ccc(Cl)cc3)o2)cc1	44.1	65.2*	-0.7	4.8	-0.9	4.2
SMILES	HSF1 inh	HSF1 activator	DAX1 inh	GAA850 FXN act	HSP90 refold inh	AHR act
CC(C)(C)S(=O)(=O)N1Cc2ccc(CO)cc2[C@@H]1CCO	nt	nt	-0.5	0.5	nt	nt
CC1CC(c2ccccc2)n2nc(NC(=O)c3ccco3)nc2N1 (stereo not given)	-15.5	-34.7	-0.3	-0.7	-0.5	1.5
CC(=O)Nc1ccc(S(=O)(=O)C(C#N)c2nc3ccccc3nc2NCCCO)cc1 (stereo not given)	1.8	5.3	5.3*	-0.1	2.0	4.0
Cc1ccc(-c2cc(C(=O)N3CCN(c4ccc(F)cc4)CC3)c3ccccc3n2)o1	13.1	2.0	-0.8	0.4	1.1	16.0
CCOC(=O)CCCNS(=O)(=O)c1c(C)ccc2nsnc12	-89.3*	-90.7	-1.2	0.1	2.3	0.5
Cc1ccc(NC(=O)c2sc3nc4c(c(-c5ccco5)c3c2N)CCC4)cc1	-0.2	-0.1	-0.8	0.9	-0.6	60.3*
COc1ccc(NC(=S)N(CCO)Cc2ccccc2)cc1	6.1	1.6	1.0	1.9	-0.2	1.6
CCn1c(=O)cc(SCC(=O)Nc2ccc(OC)c(OC)c2)c2ccccc21	2.7	3.7	-2.7	4.0	-0.4	-7.9
c1ccc2c(c1)OCCOCCOc1ccccc1OCCOCCO2	-15.7	3.6	-1.4	0.0	-0.4	64.2*
CC1CCCCC12NC(=O)N(CC(=O)Nc1ccc(OC(F)F)cc1)C2=O (stereo not given)	nt	nt	0.1	0.7	nt	1.4
O=C(CN1CCOCC1)Nc1ccc(-c2nc3ccccc3[nH]2)cc1	30.5	56.3*	0.2	3.0	6.1	8.6
O=C1c2ccccc2C(=O)N1CCCn1c2ccc(Cl)cc2c2nc3ccccc3nc21	nt	nt	1.0	2.2	nt	nt
COc1ccc2nc(SCC(=O)Nc3ccc4c(c3)OCCO4)[nH]c2c1	-53.0*	-58.8	-1.2	-9.3	12.2	15.4
N#C/C(=C\c1ccc(OCc2ccc(Br)cc2)cc1)C(=O)Nc1cccc(C(=O)O)c1	34.0	72.2*	1.2	2.7	0.1	0.1
O=C(CCc1ccc(O)cc1)NN=Cc1ccc2c(c1)OCO2	nt	nt	-1.3	-1.6	nt	nt
COc1ccccc1N1CCN(S(=O)(=O)c2cn(C)c(=O)n(C)c2=O)CC1	-4.9	3.6	0.5	1.1	-1.9	64.8*
N#Cc1c(-c2ccc(F)cc2)cc(-c2cccnc2)nc1N	-6.3	-4.6	-0.9	1.5	0.3	54.8*
O=[N+]([O-])c1cccc(-n2nnnc2CN2CCCC2)c1	-3.9	13.1	-1.3	-0.8	-4.5	1.8
CCN(C[C@H]1N[C@@](CC)(C(=O)OC)[C@H]2C(=O)N(C)C(=O)[C@@H]12)C(=O)NC(C)C	nt	nt	0.0	0.4	nt	-0.8
O=C(Nc1nc2c(F)c(F)c(F)cc2s1)c1ccco1	5.3	12.6	1.4	-0.1	2.8	1.5
COC(=O)c1c(C)[nH]c(C(=O)C(C)OC(=O)c2cnc(C)cn2)c1C (stereo not given)	nt	nt	1.4	1.4	nt	-0.1
CC1(C)CC(=O)C(CCC(=O)c2ccccc2)C(C)(C)N1 (stereo not given)	-85.9*	-88.7	-0.2	-1.2	1.1	-1.3
COc1ccccc1C=NNC(=O)c1ccccc1OCCOc1ccccc1	nt	nt	0.3	-1.3	nt	51.4*
O=C(COC(=O)/C=C/C(=O)N1CCN(c2ccccc2)CC1)NC(c1ccccc1)c1ccccc1	7.4	11.8	-0.6	1.0	-4.4	1.2
CCc1cc2ccc(C)cc2nc1SCC(=O)N1CCN(C(=O)c2ccco2)CC1	5.4	-25.9	-0.6	0.8	2.1	51.9*
